Source: the supplement of paper PMC11001985
Values without a mark were called inactive.

Experiments:
Assay in all cases: lysine labeling ratio R10:1 (500 µM / 50 µM probe), SILAC-ABPP in living cells; higher = lower intrinsic lysine reactivity toward the probe, active = 2 or less
Details in all cases: HeLa; probe concentrations 500 vs 50 µM
[1] = target: ACLY (lysine site: K1080) (UniProt P53396)
In short: (§1)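 Living SILAC light and heavy HeLa cells in PBS at room temperature were treated with an alkyne-tagged, disulfide-linked lysine probe at 50 µM or 500 µM, with forward and reverse label swaps. The mixed lysates were clicked to biotin-azide, digested with trypsin, captured on neutravidin, released with DTT, alkylated and run by LC-MS/MS on a TIMS-TOF Pro. R for each lysine is the filtered median high-probe/low-probe MS1 peptide ratio, taken again as the median over forward and reverse replicates. Any value above 20 is set to 20.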

ACLY (lysine site: K272) = ACLY (lysine site: K272) (UniProt P53396)
Chain of ACLY (lysine site: K272) (P53396 whole entry): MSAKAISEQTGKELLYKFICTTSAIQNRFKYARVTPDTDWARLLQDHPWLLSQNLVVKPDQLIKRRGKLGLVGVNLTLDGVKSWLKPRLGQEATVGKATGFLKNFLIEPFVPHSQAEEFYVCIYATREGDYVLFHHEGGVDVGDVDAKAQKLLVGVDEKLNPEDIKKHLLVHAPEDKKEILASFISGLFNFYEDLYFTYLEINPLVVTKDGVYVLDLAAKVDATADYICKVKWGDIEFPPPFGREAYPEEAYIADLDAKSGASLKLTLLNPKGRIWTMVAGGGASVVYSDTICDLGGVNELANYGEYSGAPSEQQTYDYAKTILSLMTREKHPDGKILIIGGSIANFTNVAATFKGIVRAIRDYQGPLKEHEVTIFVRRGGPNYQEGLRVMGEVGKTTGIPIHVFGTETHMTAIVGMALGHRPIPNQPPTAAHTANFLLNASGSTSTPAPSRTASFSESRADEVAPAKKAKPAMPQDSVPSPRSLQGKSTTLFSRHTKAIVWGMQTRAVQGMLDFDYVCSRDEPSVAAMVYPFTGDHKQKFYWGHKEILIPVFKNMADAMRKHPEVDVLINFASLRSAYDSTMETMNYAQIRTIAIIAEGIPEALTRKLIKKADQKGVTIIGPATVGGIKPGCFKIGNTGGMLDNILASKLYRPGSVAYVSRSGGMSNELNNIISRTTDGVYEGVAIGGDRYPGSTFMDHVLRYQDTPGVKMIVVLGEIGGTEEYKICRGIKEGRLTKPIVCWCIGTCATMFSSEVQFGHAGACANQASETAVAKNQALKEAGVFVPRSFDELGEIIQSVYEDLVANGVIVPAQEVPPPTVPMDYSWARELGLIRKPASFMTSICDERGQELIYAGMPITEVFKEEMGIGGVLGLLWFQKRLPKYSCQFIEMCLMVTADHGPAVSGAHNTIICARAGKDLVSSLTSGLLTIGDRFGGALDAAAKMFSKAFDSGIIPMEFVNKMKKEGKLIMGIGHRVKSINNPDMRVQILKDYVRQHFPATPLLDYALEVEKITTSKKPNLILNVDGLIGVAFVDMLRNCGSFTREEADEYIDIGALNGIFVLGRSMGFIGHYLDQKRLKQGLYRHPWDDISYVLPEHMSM
In short: as §1

ACLY (lysine site: K780) = ACLY (lysine site: K780) (UniProt P53396)
Chain of ACLY (lysine site: K780) (P53396 whole entry): as above
In short: as §1

ACLY (lysine site: K836) = ACLY (lysine site: K836) (UniProt P53396)
Chain of ACLY (lysine site: K836) (P53396 whole entry): as above
In short: as §1

ACLY (lysine site: K968) = ACLY (lysine site: K968) (UniProt P53396)
Chain of ACLY (lysine site: K968) (P53396 whole entry): as above
In short: as §1

ACLY (lysine site: K978) = ACLY (lysine site: K978) (UniProt P53396)
Chain of ACLY (lysine site: K978) (P53396 whole entry): as above
In short: as §1

[2] = target: ADAM10 (lysine site: K273) (UniProt O14672)
In short: as §1

[3] = target: ADAM10 (lysine site: K410) (UniProt O14672)
In short: as §1

[4] = target: ADAM10 (lysine site: K601) (UniProt O14672)
In short: as §1

[5] = target: BACE2 (lysine site: K299) (UniProt Q9Y5Z0)
Chain of BACE2 (lysine site: K299) (Q9Y5Z0 whole entry): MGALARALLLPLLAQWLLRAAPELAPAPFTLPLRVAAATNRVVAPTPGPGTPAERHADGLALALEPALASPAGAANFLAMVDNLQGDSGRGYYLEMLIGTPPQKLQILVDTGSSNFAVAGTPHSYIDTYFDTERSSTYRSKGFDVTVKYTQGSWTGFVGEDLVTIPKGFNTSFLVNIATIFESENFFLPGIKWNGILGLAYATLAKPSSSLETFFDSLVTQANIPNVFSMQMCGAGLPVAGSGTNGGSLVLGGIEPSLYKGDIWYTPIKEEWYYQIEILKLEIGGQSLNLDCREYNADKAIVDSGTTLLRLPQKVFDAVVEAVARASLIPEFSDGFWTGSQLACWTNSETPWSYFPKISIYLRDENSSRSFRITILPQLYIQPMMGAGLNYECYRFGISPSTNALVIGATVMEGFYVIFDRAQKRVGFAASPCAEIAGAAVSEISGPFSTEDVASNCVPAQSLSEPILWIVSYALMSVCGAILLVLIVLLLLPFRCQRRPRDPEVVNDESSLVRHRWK
In short: as §1

BSG (lysine site: K264) = BSG (lysine site: K264) (UniProt P35613)
In short: as §1

CALR (lysine site: K159) = CALR (lysine site: K159) (UniProt P27797)
In short: as §1

CALR (lysine site: K360) = CALR (lysine site: K360) (UniProt P27797)
In short: as §1

CALR (lysine site: K64) = CALR (lysine site: K64) (UniProt P27797)
In short: as §1

CAV1 (lysine site: K47) = CAV1 (lysine site: K47) (UniProt Q03135)
Chain of CAV1 (lysine site: K47) (Q03135 whole entry): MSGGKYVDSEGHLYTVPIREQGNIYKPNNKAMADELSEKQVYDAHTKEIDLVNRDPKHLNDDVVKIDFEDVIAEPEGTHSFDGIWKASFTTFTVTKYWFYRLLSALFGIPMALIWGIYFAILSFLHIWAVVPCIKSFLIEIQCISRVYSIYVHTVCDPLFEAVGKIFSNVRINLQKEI
In short: as §1

CDC37 (lysine site: K60) = CDC37 (lysine site: K60) (UniProt Q16543)
In short: as §1

[6] = target: CSDE1 (lysine site: K307) (UniProt O75534)
In short: as §1

CSTB (lysine site: K91) = CSTB (lysine site: K91) (UniProt P04080)
Chain of CSTB (lysine site: K91) (P04080 whole entry): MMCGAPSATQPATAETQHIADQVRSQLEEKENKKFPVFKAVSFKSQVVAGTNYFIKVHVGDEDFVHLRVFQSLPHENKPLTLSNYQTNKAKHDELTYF
In short: as §1

[7] = target: DDX50 (lysine site: K271) (UniProt Q9BQ39)
In short: as §1

[8] = target: DDX50 (lysine site: K432) (UniProt Q9BQ39)
In short: as §1

GART (lysine site: K251) = GART (lysine site: K251) (UniProt P22102)
In short: as §1

[9] = target: HNRNPF (lysine site: K224) (UniProt P52597)
In short: as §1

[10] = target: HNRNPF (lysine site: K87) (UniProt P52597)
In short: as §1

[11] = target: HNRNPF (lysine site: K98) (UniProt P52597)
In short: as §1

[12] = target: HYOU1 (lysine site: K797) (UniProt Q9Y4L1)
In short: as §1

[13] = target: ITIH2 (lysine site: K148) (UniProt P19823)
Chain of ITIH2 (lysine site: K148) (P19823 whole entry): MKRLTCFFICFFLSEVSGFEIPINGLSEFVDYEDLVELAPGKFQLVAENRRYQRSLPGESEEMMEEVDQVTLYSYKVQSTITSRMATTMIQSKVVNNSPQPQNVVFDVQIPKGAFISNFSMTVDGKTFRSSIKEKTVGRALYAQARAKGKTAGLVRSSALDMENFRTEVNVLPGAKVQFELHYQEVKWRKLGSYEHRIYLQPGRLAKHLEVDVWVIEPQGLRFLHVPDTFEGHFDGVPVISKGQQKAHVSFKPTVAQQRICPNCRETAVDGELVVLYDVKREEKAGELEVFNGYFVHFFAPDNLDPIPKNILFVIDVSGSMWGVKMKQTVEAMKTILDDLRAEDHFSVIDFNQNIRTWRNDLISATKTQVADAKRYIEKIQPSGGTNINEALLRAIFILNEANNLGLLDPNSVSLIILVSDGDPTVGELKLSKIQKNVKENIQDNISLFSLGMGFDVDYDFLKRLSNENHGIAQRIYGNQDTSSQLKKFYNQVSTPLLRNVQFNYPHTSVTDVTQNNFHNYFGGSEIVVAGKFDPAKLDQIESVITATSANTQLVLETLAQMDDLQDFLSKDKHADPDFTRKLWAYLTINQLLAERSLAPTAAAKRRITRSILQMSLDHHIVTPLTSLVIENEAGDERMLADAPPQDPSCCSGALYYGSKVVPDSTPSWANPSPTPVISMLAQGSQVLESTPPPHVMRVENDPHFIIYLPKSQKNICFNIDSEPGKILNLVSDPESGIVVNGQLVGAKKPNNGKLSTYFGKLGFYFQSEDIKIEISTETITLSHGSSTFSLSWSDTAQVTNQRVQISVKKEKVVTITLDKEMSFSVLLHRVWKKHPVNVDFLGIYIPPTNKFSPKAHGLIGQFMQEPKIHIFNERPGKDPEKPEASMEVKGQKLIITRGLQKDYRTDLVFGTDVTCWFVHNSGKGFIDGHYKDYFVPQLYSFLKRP
In short: as §1

[14] = target: ITIH2 (lysine site: K150) (UniProt P19823)
Chain of ITIH2 (lysine site: K150) (P19823 whole entry): as above
In short: as §1

[15] = target: ITIH2 (lysine site: K190) (UniProt P19823)
Chain of ITIH2 (lysine site: K190) (P19823 whole entry): as above
In short: as §1

[16] = target: LMAN2 (lysine site: K303) (UniProt Q12907)
In short: as §1

MDH2 (lysine site: K185) = MDH2 (lysine site: K185) (UniProt P40926)
In short: as §1

[17] = target: NCR3LG1 (lysine site: K101) (UniProt Q68D85)
In short: as §1

[18] = target: NECTIN2 (lysine site: K97) (UniProt Q92692)
In short: as §1

PHB (lysine site: K240) = PHB (lysine site: K240) (UniProt P35232)
Chain of PHB (lysine site: K240) (P35232 whole entry): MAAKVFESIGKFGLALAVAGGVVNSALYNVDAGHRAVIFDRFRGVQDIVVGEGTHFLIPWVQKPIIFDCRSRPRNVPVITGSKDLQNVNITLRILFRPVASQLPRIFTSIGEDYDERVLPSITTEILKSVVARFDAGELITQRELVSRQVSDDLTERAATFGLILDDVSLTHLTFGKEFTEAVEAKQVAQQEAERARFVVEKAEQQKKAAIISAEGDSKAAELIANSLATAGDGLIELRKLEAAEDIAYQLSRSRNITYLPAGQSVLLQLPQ
In short: as §1

[19] = target: PODXL (lysine site: K385) (UniProt O00592)
Chain of PODXL (lysine site: K385) (O00592 whole entry): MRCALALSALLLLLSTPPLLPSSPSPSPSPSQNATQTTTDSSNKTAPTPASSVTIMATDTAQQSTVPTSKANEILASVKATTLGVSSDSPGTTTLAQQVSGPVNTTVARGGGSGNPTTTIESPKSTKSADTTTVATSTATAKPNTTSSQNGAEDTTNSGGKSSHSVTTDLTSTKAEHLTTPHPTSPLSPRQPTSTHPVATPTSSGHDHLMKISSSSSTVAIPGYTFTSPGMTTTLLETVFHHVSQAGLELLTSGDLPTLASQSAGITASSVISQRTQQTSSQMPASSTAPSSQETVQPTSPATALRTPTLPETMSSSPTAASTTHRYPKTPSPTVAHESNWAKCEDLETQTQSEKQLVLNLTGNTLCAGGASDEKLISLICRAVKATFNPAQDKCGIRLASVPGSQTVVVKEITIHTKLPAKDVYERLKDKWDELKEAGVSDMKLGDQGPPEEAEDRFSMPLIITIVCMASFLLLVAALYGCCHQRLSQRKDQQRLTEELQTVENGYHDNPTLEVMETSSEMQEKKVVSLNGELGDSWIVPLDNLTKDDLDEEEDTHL
In short: as §1

[20] = target: PODXL (lysine site: K394) (UniProt O00592)
Chain of PODXL (lysine site: K394) (O00592 whole entry): as above
In short: as §1

[21] = target: PODXL (lysine site: K418) (UniProt O00592)
Chain of PODXL (lysine site: K418) (O00592 whole entry): as above
In short: as §1

[22] = target: PODXL (lysine site: K422) (UniProt O00592)
Chain of PODXL (lysine site: K422) (O00592 whole entry): as above
In short: as §1

[23] = target: PODXL (lysine site: K444) (UniProt O00592)
Chain of PODXL (lysine site: K444) (O00592 whole entry): as above
In short: as §1

[24] = target: PSMD6 (lysine site: K130) (UniProt Q15008)
In short: as §1

[25] = target: PSMD6 (lysine site: K372) (UniProt Q15008)
In short: as §1

[26] = target: PTPRK (lysine site: K227) (UniProt Q15262)
In short: as §1

[27] = target: PTPRK (lysine site: K244) (UniProt Q15262)
In short: as §1

[28] = target: PTPRK (lysine site: K262) (UniProt Q15262)
In short: as §1

[29] = target: PTPRK (lysine site: K394) (UniProt Q15262)
In short: as §1

[30] = target: PTPRK (lysine site: K397) (UniProt Q15262)
In short: as §1

[31] = target: PTPRK (lysine site: K722) (UniProt Q15262)
In short: as §1

[32] = target: SACM1L (lysine site: K483) (UniProt Q9NTJ5)
Chain of SACM1L (lysine site: K483) (Q9NTJ5 whole entry): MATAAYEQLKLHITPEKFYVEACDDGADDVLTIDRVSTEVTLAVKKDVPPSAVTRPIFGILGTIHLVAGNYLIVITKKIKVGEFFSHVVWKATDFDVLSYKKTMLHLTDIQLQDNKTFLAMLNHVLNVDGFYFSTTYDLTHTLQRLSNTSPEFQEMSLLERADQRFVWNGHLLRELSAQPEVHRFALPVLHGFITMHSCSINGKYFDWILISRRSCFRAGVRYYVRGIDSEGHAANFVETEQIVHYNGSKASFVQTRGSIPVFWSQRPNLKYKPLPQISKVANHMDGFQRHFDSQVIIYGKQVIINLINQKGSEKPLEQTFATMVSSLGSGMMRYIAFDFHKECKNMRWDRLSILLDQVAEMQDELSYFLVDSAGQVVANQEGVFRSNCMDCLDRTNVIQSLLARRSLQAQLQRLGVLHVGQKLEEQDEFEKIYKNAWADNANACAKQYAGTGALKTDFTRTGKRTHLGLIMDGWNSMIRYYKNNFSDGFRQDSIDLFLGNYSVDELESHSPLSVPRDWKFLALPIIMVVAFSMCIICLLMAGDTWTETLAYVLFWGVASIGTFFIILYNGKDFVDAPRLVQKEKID
In short: as §1

[33] = target: SLC25A3 (lysine site: K218) (UniProt Q00325)
In short: as §1

[34] = target: SLC25A3 (lysine site: K234) (UniProt Q00325)
In short: as §1

[35] = target: SLC25A3 (lysine site: K252) (UniProt Q00325)
In short: as §1

[36] = target: SLC25A3 (lysine site: K304) (UniProt Q00325)
In short: as §1

[37] = target: SLC25A3 (lysine site: K313) (UniProt Q00325)
In short: as §1

[38] = target: SNAP23 (lysine site: K64) (UniProt O00161)
Chain of SNAP23 (lysine site: K64) (O00161 whole entry): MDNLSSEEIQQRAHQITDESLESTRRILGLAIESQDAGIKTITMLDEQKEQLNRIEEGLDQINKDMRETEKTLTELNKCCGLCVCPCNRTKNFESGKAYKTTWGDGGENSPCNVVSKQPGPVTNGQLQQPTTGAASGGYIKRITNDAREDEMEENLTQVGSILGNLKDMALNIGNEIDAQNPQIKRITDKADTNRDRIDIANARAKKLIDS
In short: as §1

[39] = target: TMED10 (lysine site: K145) (UniProt P49755)
In short: as §1

TPBG (lysine site: K328) = TPBG (lysine site: K328) (UniProt Q13641)
In short: as §1

TPBG (lysine site: K76) = TPBG (lysine site: K76) (UniProt Q13641)
In short: as §1

[40] = target: TSPAN14 (lysine site: K132) (UniProt Q8NG11)
In short: as §1

[41] = target: UniProt P08729 (lysine site: K273)
In short: as §1

[42] = target: UniProt P08729 (lysine site: K296)
In short: as §1

[43] = target: UniProt P08729 (lysine site: K326)
In short: as §1

[44] = target: UniProt P08729 (lysine site: K331)
In short: as §1

[45] = target: UniProt P08729 (lysine site: K353)
In short: as §1

[46] = target: UniProt P08913 (lysine site: K190)
In short: as §1

[47] = target: UniProt P50895 (lysine site: K482)
In short: as §1

[48] = target: UniProt P50895 (lysine site: K531)
In short: as §1

[49] = target: UniProt Q6ZS17 (lysine site: K71)
In short: as §1

WLS (lysine site: K161) = WLS (lysine site: K161) (UniProt Q5T9L3)
In short: as §1

WLS (lysine site: K168) = WLS (lysine site: K168) (UniProt Q5T9L3)
In short: as §1

YWHAB (lysine site: K70) = YWHAB (lysine site: K70) (UniProt P31946)
In short: as §1

YWHAZ (lysine site: K85) = YWHAZ (lysine site: K85) (UniProt P63104)
In short: as §1

Chain of ACLY (lysine site: K1080) (P53396 whole entry): as the sequence (P53396 whole entry) above

C#CCNC(=O)CCSSCCC(=O)NCCc1ccc(C=O)c(C=O)c1
lysine labeling ratio R10:1 [1]: 6.28 | lysine labeling ratio R10:1 (ACLY (lysine site: K272)): 2.72 | lysine labeling ratio R10:1 (ACLY (lysine site: K780)): 1.27 (active) | lysine labeling ratio R10:1 (ACLY (lysine site: K836)): 3 | lysine labeling ratio R10:1 (ACLY (lysine site: K968)): 4.07 | lysine labeling ratio R10:1 (ACLY (lysine site: K978)): 2.77 | lysine labeling ratio R10:1 [2]: 2.98 | lysine labeling ratio R10:1 [3]: 1.51 (active) | lysine labeling ratio R10:1 [4]: 0.81 (active) | lysine labeling ratio R10:1 [5]: 1.18 (active) | lysine labeling ratio R10:1 (BSG (lysine site: K264)): 2.59 | lysine labeling ratio R10:1 (CALR (lysine site: K159)): 1.52 (active) | lysine labeling ratio R10:1 (CALR (lysine site: K360)): 5.32 | lysine labeling ratio R10:1 (CALR (lysine site: K64)): 2.12 | lysine labeling ratio R10:1 (CAV1 (lysine site: K47)): 1.22 (active) | lysine labeling ratio R10:1 (CDC37 (lysine site: K60)): 2.43 | lysine labeling ratio R10:1 [6]: 1.59 (active) | lysine labeling ratio R10:1 (CSTB (lysine site: K91)): 4.21 | lysine labeling ratio R10:1 [7]: 0.745 (active) | lysine labeling ratio R10:1 [8]: 1.99 (active) | lysine labeling ratio R10:1 (GART (lysine site: K251)): 5.53 | lysine labeling ratio R10:1 [9]: 6.19 | lysine labeling ratio R10:1 [10]: 2.84 | lysine labeling ratio R10:1 [11]: 3.88 | lysine labeling ratio R10:1 [12]: 6.93 | lysine labeling ratio R10:1 [13]: 3.03 | lysine labeling ratio R10:1 [14]: 3.29 | lysine labeling ratio R10:1 [15]: 4.46 | lysine labeling ratio R10:1 [16]: 1.72 (active) | lysine labeling ratio R10:1 (MDH2 (lysine site: K185)): 3.9 | lysine labeling ratio R10:1 [17]: 2.58 | lysine labeling ratio R10:1 [18]: 0.864 (active) | lysine labeling ratio R10:1 (PHB (lysine site: K240)): 1.3 (active) | lysine labeling ratio R10:1 [19]: 9.63 | lysine labeling ratio R10:1 [20]: 0.785 (active) | lysine labeling ratio R10:1 [21]: 2.7 | lysine labeling ratio R10:1 [22]: 0.841 (active) | lysine labeling ratio R10:1 [23]: 2.06 | lysine labeling ratio R10:1 [24]: 0.957 (active) | lysine labeling ratio R10:1 [25]: 0.563 (active) | lysine labeling ratio R10:1 [26]: 3.07 | lysine labeling ratio R10:1 [27]: 1.58 (active) | lysine labeling ratio R10:1 [28]: 4.25 | lysine labeling ratio R10:1 [29]: 7.37 | lysine labeling ratio R10:1 [30]: 3.52 | lysine labeling ratio R10:1 [31]: 2.01 | lysine labeling ratio R10:1 [32]: 4.06 | lysine labeling ratio R10:1 [33]: 0.82 (active) | lysine labeling ratio R10:1 [34]: 1.8 (active) | lysine labeling ratio R10:1 [35]: 3.68 | lysine labeling ratio R10:1 [36]: 4.79 | lysine labeling ratio R10:1 [37]: 4.2 | lysine labeling ratio R10:1 [38]: 1.47 (active) | lysine labeling ratio R10:1 [39]: 4.28 | lysine labeling ratio R10:1 (TPBG (lysine site: K328)): 1.99 (active) | lysine labeling ratio R10:1 (TPBG (lysine site: K76)): 2.54 | lysine labeling ratio R10:1 [40]: 0.603 (active) | lysine labeling ratio R10:1 [41]: 3.39 | lysine labeling ratio R10:1 [42]: 3.6 | lysine labeling ratio R10:1 [43]: 5.31 | lysine labeling ratio R10:1 [44]: 5.69 | lysine labeling ratio R10:1 [45]: 9.28 | lysine labeling ratio R10:1 [46]: 2.31 | lysine labeling ratio R10:1 [47]: 1.94 (active) | lysine labeling ratio R10:1 [48]: 2.47 | lysine labeling ratio R10:1 [49]: 5.33 | lysine labeling ratio R10:1 (WLS (lysine site: K161)): 9.23 | lysine labeling ratio R10:1 (WLS (lysine site: K168)): 5.48 | lysine labeling ratio R10:1 (YWHAB (lysine site: K70)): 3.41 | lysine labeling ratio R10:1 (YWHAZ (lysine site: K85)): 3.38
